Our source for the PBM binding z-score values is the supplement of paper PMC6555819.

The experiment deals with FXR:RXRa (NR concentration 270 nM, RXRa partner concentration 90 nM). The experiment in a line: PBM binding z-score (relative to random genomic background probes); higher = stronger binding; sequences stand for … in GC…GCGATTGACAGCGTAGAATGAAGG
The method, boiled down: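 Binding z-scores were set against random background probes. The data came from custom Agilent 4×180K protein-binding microarrays carrying double-stranded probes with 34-nt variable regions, incubated 1 h with ligand-free nuclear receptor dimers. Partner-specific antibodies detected binding, and scanned fluorescence was regression-normalized.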
Consider ATATGTAGGTTAGCTGGGGTCGTTCAGACTAGGC, for which the PBM binding z-score is 1.41. ACTATTAGTGGACTTAGGGCAACCGATACGACGC showed a PBM binding z-score of 0.086. Sequence CGTCCAAGGTCATGGTCAGTGAAAGAGACTCGAA returned a PBM binding z-score of 6.75. In the case of TCTTGTTGATCAAGCAGGTTAAGAAAGCCTGAGT, the PBM binding z-score came to 0.36. GTACCAAGGTGAATAGATCGTTGATGAGTAGGCG yielded a PBM binding z-score of 0.377. Under GCTCGAAGGACAAGGTCAGAGCTTTGTCCGTAGA stands 1.53; under TCGAGTAGGTTACCAATGGGGCATACAGCTTTCT, 0.164. To GCTGCTAGGTCACGTTGGTCAGCTAACGGGTACG belongs 3.59; to CGTCCAAGGTCAGCAGGTCTGTGAAAGCGACGTG, 5.03.

As to ACTTACGGGTCAACGAGGATATAGCACGCGTATA, the PBM binding z-score was 6.53.

CTACCAAGGTGAACAAGGTGGTTGATTACTATTC returned a PBM binding z-score of 0.298.

For the sequence GGAACGAGTGCAAAGTTGATAGCATCTGTCGACG, the PBM binding z-score came out at 0.106.

CGTCCAAGGTCAGCATGTCAGTGAAAGCGACGTG displayed a PBM binding z-score of 5.06. Under ATATGTAGGTTTGCTGGGGTCATTCAGACTAGGC stands 3.58.

Take TCTAGCAGGCCAGAGGGTCAATCAAGAGGTACGG: the PBM binding z-score worked out at 1.44. To GATGCTAGGTCAACTGATGGTCAGCTAAAGCTCG belongs 3.82; to GCTATTAGTTAAAAGGGCAACCGAATGATTCTCG, 0.183. To ATCTCTAGCTAAAGATAGTTCAGTGAATGCAAAT belongs -0.338; to GATACAGGTTCAGCTAGAGGCCAGAGTATGGAAA, 0.427. The sequence CCTTACGGGTCACTCCAGGTTAAAGCATCGGAGT displayed a PBM binding z-score of 5.18.

With TCTTGTAGATCAAAGGTTAAGAATGCCGAAGCCT, the PBM binding z-score was found to be 2.11. To TAGCCTAGGTCTGATCGGGCCAGTATACGCTATA belongs -0.28. Under ACTAGCAGGCCATGTTTGGGTCACTCAAACAAAG stands 0.27. Under GCTGCTAGGTCAAGTTGGTCAGCTAACGGGTACG stands 4.8; under CAAACTACGTCAAGAGGTCAAAGTCCGCTTCCCG, 5.07.

AGTTACGGGTCAACGAGGTTATAGCACGCGTATA gave a PBM binding z-score of 6.05. Under ATCGCTAGGTAAAGTTCAGTGAAAGATCGATAGA stands 0.349. To GCTGCTAGGTAAACTGATGGTCAGCTAAAGCTCG belongs -0.373; to TCATATAGGTAAATGCTAGGTGCAAGTCCGATCT, 0.626; to CGTCCTAGGTCAAGGTCAGTGAAAGAGACTCGAA, 5.87. To GCATATAGGTAATAAAAGGTGAAAGTCCGATTGT belongs 1.12. As for GCGACTGGGGCATCAGCAGGTCACCATAACTTAA, the PBM binding z-score was determined as 0.886.

For the sequence CCTCGGAGGACAGAAGCTCAGAGCTGTCCGCTTT, the PBM binding z-score is -0.605.

The sequence TCTATTAGTTGAAGGGCAAGCGACGAGTCCGTTT yielded a PBM binding z-score of 0.609. Sequence TGTCAAAGTTCAAACGTAACGTAAGTATCCACAC came in with a PBM binding z-score of 7.01. Under CCTTACGGGTCACTGCAGGTTATAGCATCGGAGT stands 5.36; under CTAACTAGGTCAGAACAGGACAGTGAAGGATGAT, 1.45; under TCTCGGAGGACACGATAGGTCAGAGCTCGACATC, 1.07. To AAACCAAGGTGATCGTGAGGTCGTTGATACTAAC belongs 1.87; to CATACAGGGTCAGCTAGGCCAGAGTAGGGACGGC, 4.68.
